For 14 compounds, outcome and AC50 results are on record in PubChem BioAssay (EPA / NIEHS).

One may read the AC50 as the concentration at which the activity in the assay is half-maximal.

Experiment [1] concerns the target rat Peripheral-type Benzodiazepine Receptor (PBR), Tspo (gene 24230) (UniProt P16257). Put plainly: NVS_MP_rPBR: NovaScreen (NVS) Membrane Protein Assay for rat Peripheral-type Benzodiazepine Receptor (PBR) (AID 2283335). An outline of the steps:
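Single-concentration duplicate screening at 25 uM preceded concentration-series retesting of actives. Binding of a specific radioligand to rat kidney membrane PBR was read by filtration radiodetection after 1 h, with plate-wise positive and negative controls.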

Experiment [2] deals with chimpanzee Androgen Receptor (AR), AR (gene 747460) (UniProt O97775). Put plainly: NVS_NR_cAR: NovaScreen (NVS) Nuclear Receptor Binding Assay for chimpanzee Androgen Receptor (AR) (AID 2283346).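 Further: radioligand displacement from AR measured by scintillation counting in a cell-free assay.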 An outline of the steps:
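Radioligand binding to chimpanzee AR expressed in Sf9/Sf21 cells, cell-free, measured 72 h after dosing by lysate-based scintillation counting. Loss of signal vs DMSO; initial duplicate screen at 25 uM, actives retested in concentration series.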

Experiment [3] has as its target Bile acid receptor (Homo sapiens) (UniProt Q96RI1). In words: NVS_NR_hFXR_Antagonist: NovaScreen (NVS) Nuclear Receptor Binding Assay for human Farnesoid X Receptor Antagonism (FXR) (AID 2283350). An outline of the steps:
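Antagonist-format time-resolved FRET binding assay with extracted human receptor protein, read 1 hour after compound addition. Compounds first screened at 25 uM in duplicate, then actives tested in concentration series, with loss of signal relative to DMSO.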

The target of experiment [4] is Androgen Receptor/SRC-1 Co-activator, AR (gene 367) (UniProt P10275). Put plainly: OT_AR_ARSRC1_0960: Odyssey Thera (OT) 16-hour HEK293T Protein-Complementation Assay for Androgen Receptor/SRC-1 Co-activator (AID 2283353).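 Further: actives raise the signal above DMSO so potency reflects increased AR and SRC-1 complex.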 An outline of the steps: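 Readout: 488 nm nuclear-to-cytoplasmic fluorescence ratio from imaging of at least 400 cells per image, 16 h post-dose. Reporter is Venus YFP complementation between AR and SRC-1 fusions, stably expressed in HEK293T; activity scored upward relative to DMSO.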

Experiment [5] concerns NCBI gene 100848466. In words: NVS_NR_bPR: NovaScreen (NVS) Nuclear Receptor Binding Assay for bovine Progextron Receptor (PR) (AID 2283343).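 On AC50: actives lower bound radioligand signal below DMSO meaning displacement of the label.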 An outline of the steps: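 Scintillation counts of bound radioligand were read 18 hours after chemical addition to membranes extracted from bovine uterus. Displacement was scored as loss of signal relative to DMSO controls. Screening began at 25 uM in duplicate.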

Experiment [6] addresses Estrogen receptor beta (Homo sapiens) (UniProt Q92731). In words: OT_ER_ERbERb_0480: Odyssey Thera (OT) 8-hour HEK293T Protein-Complementation Assay for Estrogen Receptor-beta/-beta Homodimer (AID 2283357).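 Further: active means signal gain over DMSO baseline.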 An outline of the steps: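 Homodimerization of ER-beta LBD measured by protein-fragment complementation in HEK293T; 8 h dosing; fixed, Draq5 counterstain; fluorescence intensity gain over DMSO baseline, positive fitting direction; laser scanning cytometry.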

Experiment [7] addresses human Constitutive Androstane Receptor (CAR), NR1I3 (gene 9970) (UniProt Q14994). In words: NVS_NR_hCAR_Antagonist: NovaScreen (NVS) Nuclear Receptor Binding Assay for human Constitutive Androstane Receptor Antagonism (CAR) (AID 2283344). An outline of the steps: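 Single 25 uM duplicate primary screen, with concentration-series follow-up on actives. Cell-free binding format run in antagonist mode, TR-FRET signal taken 1 h post-dose; activity is signal loss relative to DMSO.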

Experiment [8] deals with bovine Estrogen Receptor (ER), ESR1 (gene 407238) (UniProt P49884). Put plainly: NVS_NR_bER: NovaScreen (NVS) Nuclear Receptor Binding Assay for bovine Estrogen Receptor (ER) (AID 2283345).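 Further: actives lower the bound radioligand count which means they displace the ER ligand.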 An outline of the steps:
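Displacement of a radioligand from estrogen receptor in bovine uterine membrane preparations; scintillation signal taken at 18 hours, DMSO as baseline. Single-concentration duplicates (25 uM) preceded concentration-response follow-up of actives.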

Experiment [9] concerns the target Estrogen receptor (Homo sapiens) (UniProt P03372). In words: NVS_NR_hER: NovaScreen (NVS) Nuclear Receptor Binding Assay for human Estrogen Receptor (ER) (AID 2283348). An outline of the steps:
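MCF7-derived receptor extract, radiolabelled ligand, competitive displacement. Read: scintillation counts at 18 h. DMSO = negative control/baseline. Primary 25 uM duplicate; follow-up concentration–response.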

For experiment [10] the target is unchanged. Put plainly: OT_ER_ERaERa_1440: Odyssey Thera (OT) 24-hour HEK293T Protein-Complementation Assay for Estrogen Receptor-alpha/-alpha Homodimer (AID 2283349).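 Further: hits raise fluorescence above DMSO for agonists and antagonists alike.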 The essentials: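 Cells (HEK293T) carrying the fragment-tagged ERα LBD (aa 310-547) pair are treated with chemical for 24 hours. Nuclear and/or cytoplasmic fluorescence is then quantified on a laser scanning cytometer. Activity is scored as signal gain against DMSO.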

For experiment [11] the target is unchanged. In words: OT_ER_ERaERa_0480: Odyssey Thera (OT) 8-hour HEK293T Protein-Complementation Assay for Estrogen Receptor-alpha/-alpha Homodimer (AID 2283351).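 Further: rise in fluorescence from reassembled reporter fragments on ERα LBD homodimer in nucleus or whole cell.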 The essentials:
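Read-out: fluorescence intensity rise relative to DMSO, nuclear for agonists, nuclear plus cytoplasmic for antagonists. Construct is the ERα LBD (aa 310-547) homodimer fragment-complementation pair, stably expressed in HEK293T; exposure 8 h.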

Experiment [12] concerns the target bovine Gamma-Aminobutyric Acid Type A Receptor Agonist (GABAR Agonist), GABRA1 (gene 780973) (UniProt P08219). Put plainly: NVS_LGIC_bGABAR_Agonist: NovaScreen (NVS) Ligand-Gated Ion Channel Assay for bovine Gamma-Aminobutyric Acid Type A Receptor Agonist (GABAR Agonist) (AID 2283338). The essentials: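 Radioligand binding to bovine cerebellar membranes in agonist format, read by filter-based scintillation counting after 1 h. Primary screen in duplicate at 25 uM, with actives followed in concentration series. Gain of signal versus DMSO.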

In experiment [13] the target is Small conductance calcium-activated potassium channel protein 1 (Rattus norvegicus) (UniProt P70606). In words: NVS_IC_rKCaCh: NovaScreen (NVS) Ion Channel Assay for rat Potassium Channel, Ca2+ Act., VI (KCaCh) (AID 2283336). An outline of the steps:
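Filter-based scintillation counting of radioligand bound to rat forebrain membrane preparations, measured 1 h after compound addition. Primary screen used 25 uM in duplicate, with concentration-response follow-up; signal decrease relative to DMSO marks activity.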

Experiment [14] deals with Estrogen receptor (Homo sapiens) + Estrogen receptor beta (Homo sapiens) (UniProt P03372+Q92731). In words: OT_ER_ERaERb_1440: Odyssey Thera (OT) 24-hour HEK293T Protein-Complementation Assay for Estrogen Receptor-alpha/-beta Homodimer (AID 2283356).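 Further: heteromer of ER alpha and ER beta binding domains; hits raise reporter fluorescence and both agonists and antagonists give an increase.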 An outline of the steps: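 Readout: mean fluorescence intensity in nucleus (agonists) or nucleus plus cytoplasm (antagonists), read by laser scanning cytometer after 24 h compound exposure of HEK293T cells carrying ERα/ERβ LBD fragment-complementation constructs; DMSO baseline.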

Experiment [15] can be described thus: NVS_IC_rCaBTZCHL: NovaScreen (NVS) Ion Channel Assay for Calcium Channel, Type L, Benzothiazepine Site (CaBTZCHL) (AID 2283337). An outline of the steps:
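Rat cortical membrane preparation, cell-free. Radioligand displaced by test chemical; 1.5 h incubation; filtration, scintillation count. DMSO = negative control/baseline. Primary: duplicate, 25 uM; secondary: concentration series.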

The subject of experiment [16] is guinea pig Histamine Receptor (H2), gene 100729734. In words: NVS_GPCR_gH2: NovaScreen (NVS) G Protein-Coupled Receptor Assay for guinea pig Histamine Receptor (H2) (AID 2283342). An outline of the steps:
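Guinea pig striatal membrane preparation with specific radioligand; bound counts measured by filtration and scintillation 1 h post-dosing, DMSO as baseline. Chemicals passing a 25 uM duplicate screen were titrated to a 50 uM maximum.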

The target in experiment [17] is rat Glutamate, MK-801 Agonist Site (GluNMDA_MK801), Grin1 (gene 24408) (UniProt P35439). In words: NVS_LGIC_rGluNMDA_MK801_Agonist: NovaScreen (NVS) Ligand-Gated Ion Channel Assay for rat Glutamate, MK-801 Agonist Site (GluNMDA_MK801) (AID 2283340). An outline of the steps: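 Rat forebrain membrane preparation; MK-801-site radioligand binding read by filtration and scintillation after 1.5 h. Single-point 25 uM duplicate screen, followed by singleton concentration series to 50 uM max; DMSO baseline.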

For experiment [18], the target named is rat Glycine Receptor, Strychnine-sensitive (GlyRStrySens), Glra1 (gene 25674) (UniProt P07727). Put plainly: NVS_LGIC_rGlyRStrySens: NovaScreen (NVS) Ligand-Gated Ion Channel Assay for rat Glycine Receptor, Strychnine-sensitive (GlyRStrySens) (AID 2283341). An outline of the steps:
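Radioligand displacement on rat spinal cord membranes, 1 hr, filter scintillation read-out. Single-concentration duplicate screen at 25 uM; chemicals meeting threshold (e.g., 30% inhibition) rerun in concentration-response up to 50 uM. Loss of binding fitted versus DMSO.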

Molecules are shown by their SMILES. Several values for one entry are separate records, joined by “and”; a condition that tells them apart may be missing. Equal entries are not always repeated. Inconclusive results are not listed. A structure can be active in one record and inactive in another. Activity calls are given as the source filed them. How the source made its calls: active means hit-call score of the fitted dose curve at least 0.9, where 1 is the maximum; inconclusive means response in the unintended direction; inactive means score below 0.9.

Estrogen receptor (Homo sapiens) + Estrogen receptor beta (Homo sapiens), sequence (P03372 whole entry, looked up, the tested form may be a part): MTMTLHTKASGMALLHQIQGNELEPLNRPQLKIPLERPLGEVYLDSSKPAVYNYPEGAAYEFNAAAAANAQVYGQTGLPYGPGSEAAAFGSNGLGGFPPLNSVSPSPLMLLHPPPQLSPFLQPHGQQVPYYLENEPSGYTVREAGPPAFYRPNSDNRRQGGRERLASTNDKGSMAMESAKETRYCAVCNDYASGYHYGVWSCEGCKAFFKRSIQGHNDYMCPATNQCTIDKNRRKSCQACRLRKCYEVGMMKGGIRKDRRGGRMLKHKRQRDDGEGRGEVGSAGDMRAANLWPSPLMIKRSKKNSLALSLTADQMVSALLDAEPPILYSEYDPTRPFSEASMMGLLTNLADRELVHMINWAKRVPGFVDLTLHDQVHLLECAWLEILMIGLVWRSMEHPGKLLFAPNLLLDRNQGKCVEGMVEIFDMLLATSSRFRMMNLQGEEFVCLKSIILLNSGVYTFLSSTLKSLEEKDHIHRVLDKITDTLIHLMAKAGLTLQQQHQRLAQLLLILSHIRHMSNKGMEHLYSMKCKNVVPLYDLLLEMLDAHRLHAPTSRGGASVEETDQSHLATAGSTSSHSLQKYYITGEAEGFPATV
Estrogen receptor (Homo sapiens) + Estrogen receptor beta (Homo sapiens), sequence (Q92731 whole entry, looked up, the tested form may be a part): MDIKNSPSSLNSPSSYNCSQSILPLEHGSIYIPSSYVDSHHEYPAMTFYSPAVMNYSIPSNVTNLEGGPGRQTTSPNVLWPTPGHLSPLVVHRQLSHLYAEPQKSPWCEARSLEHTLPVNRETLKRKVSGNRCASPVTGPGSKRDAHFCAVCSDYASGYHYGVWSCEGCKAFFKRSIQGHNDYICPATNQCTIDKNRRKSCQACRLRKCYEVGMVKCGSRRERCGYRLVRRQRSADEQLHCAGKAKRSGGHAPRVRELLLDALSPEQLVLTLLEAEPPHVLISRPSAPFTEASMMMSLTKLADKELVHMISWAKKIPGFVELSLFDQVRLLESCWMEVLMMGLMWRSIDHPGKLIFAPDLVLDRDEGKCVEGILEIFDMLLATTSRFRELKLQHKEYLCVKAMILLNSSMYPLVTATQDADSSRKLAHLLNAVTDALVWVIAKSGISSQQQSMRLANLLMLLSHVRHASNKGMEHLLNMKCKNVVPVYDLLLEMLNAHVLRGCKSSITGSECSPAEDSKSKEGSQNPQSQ
Estrogen receptor (Homo sapiens), sequence (P03372 whole entry, looked up): as the sequence (P03372 whole entry, looked up, the tested form may be a part) above
chimpanzee Androgen Receptor (AR), AR (gene 747460), sequence (O97775 whole entry, looked up): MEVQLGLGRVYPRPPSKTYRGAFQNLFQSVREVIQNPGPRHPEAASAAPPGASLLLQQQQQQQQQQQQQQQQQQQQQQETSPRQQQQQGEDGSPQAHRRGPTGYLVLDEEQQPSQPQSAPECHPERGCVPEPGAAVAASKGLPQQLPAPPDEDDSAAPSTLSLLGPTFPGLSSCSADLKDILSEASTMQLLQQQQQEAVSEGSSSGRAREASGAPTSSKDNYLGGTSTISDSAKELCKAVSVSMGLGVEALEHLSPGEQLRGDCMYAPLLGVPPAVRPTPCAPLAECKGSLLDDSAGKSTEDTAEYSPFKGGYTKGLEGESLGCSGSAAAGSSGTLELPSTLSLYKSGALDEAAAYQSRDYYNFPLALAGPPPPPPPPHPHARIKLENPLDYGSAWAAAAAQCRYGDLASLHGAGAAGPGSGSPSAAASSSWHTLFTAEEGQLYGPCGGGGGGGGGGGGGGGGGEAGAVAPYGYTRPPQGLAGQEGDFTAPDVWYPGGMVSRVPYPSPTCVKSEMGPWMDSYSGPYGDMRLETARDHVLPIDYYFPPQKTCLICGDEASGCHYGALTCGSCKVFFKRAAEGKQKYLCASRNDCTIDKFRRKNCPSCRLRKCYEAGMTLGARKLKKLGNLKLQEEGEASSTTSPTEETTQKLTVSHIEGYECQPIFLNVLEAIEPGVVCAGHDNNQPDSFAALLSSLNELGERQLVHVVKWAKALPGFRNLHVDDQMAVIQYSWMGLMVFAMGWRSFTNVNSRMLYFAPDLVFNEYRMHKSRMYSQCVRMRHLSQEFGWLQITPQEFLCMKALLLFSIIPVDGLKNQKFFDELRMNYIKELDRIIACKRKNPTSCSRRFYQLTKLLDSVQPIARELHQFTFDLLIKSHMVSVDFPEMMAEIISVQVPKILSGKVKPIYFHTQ
rat Peripheral-type Benzodiazepine Receptor (PBR), Tspo (gene 24230), sequence (P16257 whole entry, looked up): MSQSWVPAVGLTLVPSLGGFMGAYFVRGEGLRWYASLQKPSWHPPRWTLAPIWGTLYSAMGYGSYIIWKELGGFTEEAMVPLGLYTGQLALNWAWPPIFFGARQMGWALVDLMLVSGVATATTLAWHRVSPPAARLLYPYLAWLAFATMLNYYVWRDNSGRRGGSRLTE
bovine Estrogen Receptor (ER), ESR1 (gene 407238), sequence (P49884 whole entry, looked up): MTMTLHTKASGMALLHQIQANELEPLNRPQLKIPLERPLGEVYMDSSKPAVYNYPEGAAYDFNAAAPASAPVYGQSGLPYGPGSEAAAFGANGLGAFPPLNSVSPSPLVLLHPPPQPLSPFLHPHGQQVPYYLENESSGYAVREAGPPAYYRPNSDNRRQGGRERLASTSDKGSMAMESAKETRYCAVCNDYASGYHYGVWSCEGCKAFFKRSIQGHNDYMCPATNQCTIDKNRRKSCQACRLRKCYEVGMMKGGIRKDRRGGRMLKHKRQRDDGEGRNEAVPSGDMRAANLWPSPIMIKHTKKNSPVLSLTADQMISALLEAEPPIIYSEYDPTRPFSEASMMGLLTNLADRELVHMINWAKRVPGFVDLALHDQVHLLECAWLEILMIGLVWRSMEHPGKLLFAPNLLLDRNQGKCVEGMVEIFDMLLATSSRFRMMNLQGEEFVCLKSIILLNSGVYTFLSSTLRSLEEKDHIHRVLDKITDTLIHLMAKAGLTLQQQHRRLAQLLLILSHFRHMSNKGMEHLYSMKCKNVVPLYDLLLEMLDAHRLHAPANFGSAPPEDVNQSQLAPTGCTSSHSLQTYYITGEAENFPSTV
Androgen Receptor/SRC-1 Co-activator, AR (gene 367), sequence (P10275 whole entry, looked up, the tested form may be a part): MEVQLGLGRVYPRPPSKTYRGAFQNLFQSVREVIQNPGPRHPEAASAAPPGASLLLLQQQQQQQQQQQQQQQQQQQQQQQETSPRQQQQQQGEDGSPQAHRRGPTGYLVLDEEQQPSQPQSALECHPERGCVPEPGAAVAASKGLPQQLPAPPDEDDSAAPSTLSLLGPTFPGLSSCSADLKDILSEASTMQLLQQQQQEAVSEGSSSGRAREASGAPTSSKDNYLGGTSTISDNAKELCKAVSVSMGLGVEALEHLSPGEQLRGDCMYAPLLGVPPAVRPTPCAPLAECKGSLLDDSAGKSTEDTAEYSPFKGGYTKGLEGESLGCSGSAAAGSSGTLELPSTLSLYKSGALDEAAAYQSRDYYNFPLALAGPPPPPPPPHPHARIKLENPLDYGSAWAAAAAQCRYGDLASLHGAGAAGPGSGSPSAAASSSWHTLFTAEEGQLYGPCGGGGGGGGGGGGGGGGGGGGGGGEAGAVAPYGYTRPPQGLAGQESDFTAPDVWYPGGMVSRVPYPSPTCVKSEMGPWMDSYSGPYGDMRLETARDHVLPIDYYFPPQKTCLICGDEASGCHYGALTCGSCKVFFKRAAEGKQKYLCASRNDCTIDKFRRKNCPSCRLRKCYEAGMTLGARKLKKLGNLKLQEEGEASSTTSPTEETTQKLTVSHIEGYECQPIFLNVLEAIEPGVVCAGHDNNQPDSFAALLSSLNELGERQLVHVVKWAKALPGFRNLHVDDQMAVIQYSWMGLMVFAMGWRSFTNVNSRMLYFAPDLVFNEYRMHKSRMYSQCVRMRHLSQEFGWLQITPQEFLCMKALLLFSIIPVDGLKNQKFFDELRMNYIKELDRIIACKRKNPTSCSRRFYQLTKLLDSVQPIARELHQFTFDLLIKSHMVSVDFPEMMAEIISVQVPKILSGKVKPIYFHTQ
Estrogen receptor beta (Homo sapiens), sequence (Q92731 whole entry, looked up, the tested form may be a part): as the sequence (Q92731 whole entry, looked up, the tested form may be a part) above

Turning to `O=c1c(-c2ccc(O)cc2)coc2cc(O)cc(O)c12`, the call in experiment [1], in [2], in [3] and in experiment [4] was inactive.
For the compound `CCCCOC(=O)c1ccc(O)cc1`, the AC50 is 3 µM (active) and 25 µM (active) in experiment [1]; 4.69 µM (active) and 5.25 µM (active) and 5.52 µM (active) in experiment [6]. Moreover, the call in [5], in [2] and in [4] was inactive.
Turning to `Cc1c2ccccc2c(C)c2c1ccc1ccccc12`, the concentration at half-maximal activity (AC50) was 1.69 µM (active) in [1], 9.4 µM (active) in experiment [5] and 13.7 µM (active) in experiment [4]. Moreover, the compound was classed as inactive in [7], in experiment [8], in [2], in experiment [9], in experiment [10] and in experiment [11]. Further, the compound was classed as inactive in experiment [6].
Turning to `Cc1ccc(C(C)C)cc1`, the outcome in experiment [12], in experiment [10] and in experiment [11] was inactive.
For `OC12N=C(c3ccccc3)SC1Cc1cc(Cl)ccc12` (configuration not stated), the AC50 in experiment [1] was 6.16 µM (active). Moreover, the outcome in experiment [13], in [8], in experiment [2], in [10], in experiment [11] and in [14] was inactive. Moreover, the compound was classed as inactive in experiment [6].
Turning to `CC(C)(c1cc(Br)c(O)c(Br)c1)c1cc(Br)c(O)c(Br)c1`, the half-maximal activity concentration (AC50) in experiment [12] is 44.4 µM (active). In addition, the call in experiment [8] and in experiment [6] was inactive.
With `Cc1cc(F)ccc1-c1cc(N2CC[C@@H](O)[C@H]2CO)ncc1N(C)C(=O)C(C)(C)c1cc(C(F)(F)F)cc(C(F)(F)F)c1`, the result in experiment [15], in experiment [16], in experiment [9], in experiment [10], in experiment [3] and in [11] was inactive. The result in experiment [14] and in experiment [6] was inactive. Besides, the AC50 was 11.3 µM (active) in experiment [5] and 15.2 µM (active) in experiment [4].
With `Cc1cccc2ccccc12`, the compound was called inactive in experiment [12], in experiment [10] and in experiment [11].
`CN(C)c1ccc(C(=C2C=CC(=[N+](C)C)C=C2)c2ccc(N(C)C)cc2)cc1`: the AC50 is 5.36 µM (active) in experiment [1]; 5.44 µM (active) in experiment [15]; 0.827 µM (active) in [16]; 4.43 µM (active) in [5]; 17.7 µM (active) in [2]; 0.273 µM (active) in experiment [4]. The compound was classed as inactive in experiment [8], in [9], in [10], in experiment [11] and in experiment [14].
Turning to `CC/C(=C(/CC)c1ccc(O)cc1)c1ccc(O)cc1`, the half-maximal activity concentration (AC50) is 20.8 µM (active) and 25 µM (active) and 1.49 µM (active) in experiment [1]; 12.4 µM (active) in experiment [15]; 9.68 µM (active) in experiment [5]; 12.6 µM (active) in experiment [2]. Besides, the call in experiment [2] was inactive.
Regarding `CCCCOC(=O)CC(CC(=O)OCCCC)(OC(C)=O)C(=O)OCCCC`, the outcome in [1] and in [6] was inactive.
On to `NCc1cccc(C2CCN(C(=O)c3ccc(C#Cc4ccccc4F)o3)CC2)c1`, for which the result in experiment [1], in experiment [18], in experiment [9], in experiment [10], in experiment [11] and in [6] was inactive. The AC50 in experiment [15] is 2.9 µM (active); in experiment [17] it was 39.9 µM (active); in experiment [16] it was 12 µM (active); in experiment [2], 32.6 µM (active); in [4], 14.6 µM (active).
Consider `CC[C@H](NC(=O)c1cc(F)ccc1NS(=O)(=O)c1cccc2cccnc12)c1ccccc1`, for which the AC50 in experiment [1] is 0.0869 µM (active). Moreover, the result in experiment [8], in experiment [9], in experiment [10], in experiment [11], in [14] and in [6] was inactive.
Turning to `O=C1c2ccccc2C(=O)N1CCc1noc(-c2ccc(CN3CCCCCC3)s2)n1`, the outcome in experiment [1], in experiment [10] and in experiment [11] was inactive. For the same compound, the AC50 in experiment [15] is 7.22 µM (active); in experiment [16] it was 8.06 µM (active).
